Screening data: PubChem, Broad Institute
The sample as a whole holds a higher share of hits than the screen did.
MITF inhib – inhibitors of MITF. TRPM1 promoter luciferase, luminescence, 24 h. inhibition, % (test concentration not listed). hit rate 0.28% among 37,000. AID 2240; in the data active means inhibition above about 85%; inconclusive means no clear call, values can overlap the other calls; inactive means below about 68%;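 further: human melanocyte line stably carrying TRPM1 promoter luciferase reporter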
STK33 kin inh – human STK33 kinase inhibition. hit rate 0.44% among 27,000. Q9BYT3. inhibition, % at 12.5 µM. ADP-Glo luminescence, MBP substrate; in the data active means inhibition above about 20%; inconclusive means no clear call, values can overlap the other calls
Target sequence (Q9BYT3 whole entry, looked up): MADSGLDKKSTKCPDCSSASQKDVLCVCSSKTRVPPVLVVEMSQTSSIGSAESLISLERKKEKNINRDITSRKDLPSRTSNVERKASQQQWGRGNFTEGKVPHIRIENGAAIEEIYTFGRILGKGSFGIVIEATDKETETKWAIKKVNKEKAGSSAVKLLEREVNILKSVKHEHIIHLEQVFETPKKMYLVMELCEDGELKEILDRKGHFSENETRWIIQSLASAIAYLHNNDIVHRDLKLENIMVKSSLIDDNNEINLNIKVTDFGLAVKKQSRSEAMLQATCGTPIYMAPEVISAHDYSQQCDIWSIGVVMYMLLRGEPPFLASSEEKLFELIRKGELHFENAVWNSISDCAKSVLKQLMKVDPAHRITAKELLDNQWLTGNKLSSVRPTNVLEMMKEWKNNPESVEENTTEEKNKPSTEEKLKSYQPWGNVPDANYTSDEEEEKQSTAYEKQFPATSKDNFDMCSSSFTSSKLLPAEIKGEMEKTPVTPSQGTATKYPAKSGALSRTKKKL
NOMO-1 viab – STK33 inhibitor candidate reducing NOMO-1 cell viability | hit rate 7.5% among 37,000 | inhibition, % (test concentration not listed) | AID 2330 | NOMO-1 AML viability, CellTiter-Glo luminescence, 72 h; in the data active means inhibition above about 80%; inconclusive means no clear call, values can overlap the other calls
p53 PUMA act – restores mutant p53 pathway signaling in SW480 cells; hit rate 1.5% among 28,000; activation, % at 9.98 µM; SW480 PUMA-promoter luciferase, p53 mutant reactivation; in the data active means activation above about 52%; inconclusive means no clear call, values can overlap the other calls
Of the large screens only hits and unclear results are named; the others gave an inactive call.

COc1ccccc1NC(=O)CSc1nc(-c2ccc(C)cc2)nc2c1COC(C)(C)C2	none
C[C@@H]1CN([C@H](C)CO)C(=O)c2cccc(NC(=O)Nc3ccc4c(c3)OCO4)c2O[C@H]1CN(C)Cc1ccc(Oc2ccccc2)cc1	none (no result: STK33 kin inh)
CCN(CC(=O)Nc1c(C)cc(C)cc1C)S(=O)(=O)c1ccc2ccccc2c1	none
Cn1c(SCC(=O)N2c3ccccc3Sc3ccccc32)nnc1-c1ccccc1Cl	none
COc1cccc(NC(=O)/C=C/c2ccc(Cl)cc2)c1	p53 PUMA act 93.6 (no result: MITF inhib, STK33 kin inh, NOMO-1 viab)
C[C@H]1CCCCO[C@H](CN(C)C)[C@@H](C)CN([C@@H](C)CO)C(=O)c2cc(NC(=O)Nc3ccc(C(F)(F)F)cc3)ccc2O1	none (no result: MITF inhib, STK33 kin inh, NOMO-1 viab)
C[C@H]1CN([C@@H](C)CO)C(=O)c2cccc(NC(=O)C3CCCCC3)c2O[C@@H]1CN(C)C(=O)Nc1ccc(C(F)(F)F)cc1	none (no result: STK33 kin inh, p53 PUMA act)
C=C1C(=O)O[C@H]2CC(C)C3CC[C@@]4(C)O[C@@]34CC12 (some centres not stated)	none (no result: MITF inhib, NOMO-1 viab)
CCOC(=O)c1cc(-c2ccccc2)sc1NC(=S)Nc1cnccn1	none
C[C@@H]1CN([C@H](C)CO)C(=O)Cc2cc(NC(=O)Cc3cn(C)c4ccccc34)ccc2O[C@@H]1CN(C)Cc1ccc(C(=O)Nc2ccccc2N)cc1	none (no result: STK33 kin inh, p53 PUMA act)
C[C@H]1CN([C@@H](C)CO)C(=O)c2cc(NS(=O)(=O)c3ccc(F)cc3)ccc2O[C@@H]1CN(C)Cc1ccc(Oc2ccccc2)cc1	NOMO-1 viab 117.0 (no result: STK33 kin inh, p53 PUMA act)
Cc1cc(C)c(NC(=O)CSc2nc3c(c(-c4ccco4)c2C#N)CCCC3)c(C)c1	NOMO-1 viab inconclusive
Cc1cccc(OCC(=O)Nc2cccc(-c3nc4cc(C)cc(C)c4o3)c2)c1	p53 PUMA act inconclusive
Cc1ccc(-c2nc(S(=O)(=O)c3ccc(Cl)cc3)c(SCC(N)=O)o2)cc1	none
CC1CCN(C(=O)c2ccc3c(=O)nc4c(-c5ccccc5)n[nH]n4c3c2)CC1	none (no result: MITF inhib, STK33 kin inh, NOMO-1 viab)
Cc1ccc(N(C(C)C(=O)Nc2cccc(F)c2)S(C)(=O)=O)cc1 (configuration not stated)	none
C[C@H]1CN([C@@H](C)CO)C(=O)c2cccc(NC(=O)NC3CCCCC3)c2O[C@@H]1CN(C)C(=O)Nc1ccc(C(F)(F)F)cc1	NOMO-1 viab 100 (no result: STK33 kin inh)
CC(C)NC(=O)Nc1ccc2c(c1)C(=O)N([C@H](C)CO)C[C@@H](C)[C@H](CN(C)Cc1ccc(-c3ccccc3)cc1)O2	NOMO-1 viab 84 (no result: STK33 kin inh, p53 PUMA act)
Brc1ccccc1-c1nc2ccccc2c2nc3ccccc3n12	none (no result: STK33 kin inh, p53 PUMA act)
CC(C)(C)c1ccc(OCCn2c(CO)nc3ccccc32)cc1	none
O=c1cc(-c2ccc(O)cc2)oc2cc(O)cc(O)c12	STK33 kin inh 54.3 (no result: p53 PUMA act)
C=CCN1C(C(=O)c2ccccc2)=C(OC(=O)c2ccccc2)c2ccccc2S1(=O)=O	NOMO-1 viab 107.9 (no result: STK33 kin inh, p53 PUMA act)
CC(C)CC(NC(=O)OCC1c2ccccc2-c2ccccc21)C(=O)O (configuration not stated)	p53 PUMA act 64.2 (no result: MITF inhib, STK33 kin inh, NOMO-1 viab)
Cc1ccc(S(=O)(=O)Nc2ccc3c(c2)CC(=O)N([C@@H](C)CO)C[C@@H](C)[C@@H](CN(C)Cc2ccccc2)O3)cc1	none (no result: p53 PUMA act)
COc1ccc(CN(C)C[C@@H]2Oc3ccc(NS(=O)(=O)c4ccc(OC)cc4)cc3C(=O)N([C@@H](C)CO)C[C@H]2C)cc1	none (no result: STK33 kin inh)
C[C@H](CO)N1C[C@H](C)[C@H](CN(C)C(=O)Nc2ccc(F)cc2)Oc2c(NC(=O)Nc3cccc4ccccc34)cccc2C1=O	MITF inhib inconclusive, NOMO-1 viab 124 (no result: STK33 kin inh)
CCCCOc1cc(C(=O)NCCN(CC)CC)c2ccccc2n1	none (no result: p53 PUMA act)
C[C@@H]1CN([C@H](C)CO)C(=O)Cc2cc(NS(=O)(=O)c3cccs3)ccc2O[C@H]1CN(C)Cc1ccccc1	none
C[C@H](CO)N1C[C@H](C)[C@H](CN(C)Cc2ccc(-c3ccccc3)cc2)Oc2c(NC(=O)Nc3ccc4c(c3)OCO4)cccc2C1=O	NOMO-1 viab 120.1 (no result: STK33 kin inh, p53 PUMA act)
Cc1noc(C)c1S(=O)(=O)Nc1ccc2c(c1)CC(=O)N([C@H](C)CO)C[C@@H](C)[C@H](CN(C)Cc1ccc(Cl)c(Cl)c1)O2	NOMO-1 viab 97.5 (no result: p53 PUMA act)
CC1CC[C@@]2(OC1)O[C@H]1CC3C4CC=C5C[C@@H](O[C@@H]6O[C@H](CO)[C@@H](O[C@@H]7O[C@@H](C)[C@H](O)[C@@H](O)[C@H]7O)[C@H](O)[C@H]6O[C@@H]6O[C@@H](C)[C@H](O)[C@@H](O)[C@H]6O)CC[C@]5(C)C4CC[C@]3(C)[C@@]1(O)[C@@H]2C (some centres not stated)	NOMO-1 viab 118.7 (no result: p53 PUMA act)
COc1ccc(C(=O)COc2ccc(NC(=O)c3ccccc3[N+](=O)[O-])cc2)cc1	none
COC(=O)c1cccc(-n2c(CCC(=O)O)ccc2-c2cccs2)c1	p53 PUMA act 62.7
COc1ccc(NC(=O)Nc2cccc3c2O[C@H](CN(C)Cc2ccc(Cl)c(Cl)c2)[C@@H](C)CN([C@H](C)CO)C3=O)cc1	NOMO-1 viab 103.1 (no result: STK33 kin inh, p53 PUMA act)
C[C@@H]1CN([C@@H](C)CO)C(=O)c2cc(NC(=O)Nc3cccc4ccccc34)ccc2O[C@@H]1CN(C)Cc1ccccc1	none (no result: p53 PUMA act)
C[C@@H]1CCCCO[C@@H](CN(C)CC2CCCCC2)[C@@H](C)CN([C@H](C)CO)C(=O)c2cc(NC(=O)Nc3ccc(C(F)(F)F)cc3)ccc2O1	NOMO-1 viab 117 (no result: p53 PUMA act)
C[C@H]1CN([C@@H](C)CO)C(=O)Cc2cc(NC(=O)NC3CCCCC3)ccc2O[C@@H]1CN(C)Cc1ccc(Cl)c(Cl)c1	NOMO-1 viab 105 (no result: p53 PUMA act)
COc1ccc(CN(C)C[C@H]2Oc3ccc(NC(=O)Nc4ccccc4)cc3C(=O)N([C@@H](C)CO)C[C@H]2C)cc1	none (no result: STK33 kin inh, p53 PUMA act)
O=C(CSc1nnc(-c2cccc(Cl)c2)n1-c1ccccc1)Nc1ccccc1-c1ccccc1	NOMO-1 viab 142.0
O=C(O)c1ccc2c3c1cccc3c(=O)n1c3ccccc3nc21	STK33 kin inh 70 (no result: p53 PUMA act)
O=C(ON1C(=O)c2ccccc2C1=O)C1CCCCC1	NOMO-1 viab 126 (no result: STK33 kin inh, p53 PUMA act)
CCc1cccc(OCC(=O)Nc2ccccc2C(N)=O)c1	p53 PUMA act 130
CC(=O)Nc1ccc(S(=O)(=O)Nc2cccc(-c3cn4ccc(C)cc4n3)c2)cc1	p53 PUMA act inconclusive
COc1ccc(S(=O)(=O)Nc2ccc3c(c2)CC(=O)N([C@H](C)CO)C[C@H](C)[C@H](CN(C)Cc2ccc(-c4ccccc4)cc2)O3)cc1	NOMO-1 viab 88 (no result: p53 PUMA act)
COc1ccc(S(=O)(=O)Nc2ccc3c(c2)C(=O)N([C@@H](C)CO)C[C@@H](C)[C@@H](CN(C)Cc2ccc(-c4ccccc4)cc2)O3)cc1	NOMO-1 viab 91.0 (no result: p53 PUMA act)
C[C@H]1CN([C@@H](C)CO)C(=O)c2cc(NC(=O)Nc3ccc(C(F)(F)F)cc3)ccc2O[C@@H]1CN(C)Cc1ccc2c(c1)OCO2	NOMO-1 viab 101.5 (no result: p53 PUMA act)
CN(CC(=O)Nc1cc(C(F)(F)F)ccc1Cl)S(=O)(=O)c1ccc2ccccc2c1	none
Cc1noc(C)c1S(=O)(=O)Nc1ccc2c(c1)CC(=O)N([C@@H](C)CO)C[C@H](C)[C@H](CN(C)Cc1ccc(C(F)(F)F)cc1)O2	NOMO-1 viab 82.8 (no result: p53 PUMA act)
COc1ccc(NC(=O)CN(c2cc(C)ccc2OC)S(C)(=O)=O)cc1Cl	none
Cc1ccc(S(=O)(=O)N(C)C[C@H]2Oc3ccc(NC(=O)Nc4ccc(F)cc4)cc3CC(=O)N([C@@H](C)CO)C[C@H]2C)cc1	none (no result: p53 PUMA act)
Cc1noc(C)c1S(=O)(=O)Nc1ccc2c(c1)CC(=O)N([C@H](C)CO)C[C@H](C)[C@H](CN(C)Cc1ccc(C(=O)Nc3ccccc3N)cc1)O2	NOMO-1 viab 142 (no result: STK33 kin inh, p53 PUMA act)
C[C@H](CO)N1C[C@H](C)[C@H](CN(C)C(=O)NC2CCCCC2)Oc2c(NC(=O)Nc3cccc4ccccc34)cccc2C1=O	NOMO-1 viab 97 (no result: STK33 kin inh)
OCc1nc2ccccc2n1CCCOc1ccc(Br)cc1	p53 PUMA act 56
COc1cc(O)cc(C2=C(C)CC(O)C2=O)c1 (configuration not stated)	none
COC(=O)COc1cccc(NC(=O)c2cc(OC)cc(OC)c2)c1	NOMO-1 viab 108.6
C[C@@H]1CN([C@@H](C)CO)C(=O)c2cc(NC(=O)Nc3ccc(C(F)(F)F)cc3)ccc2O[C@@H]1CN(C)Cc1ccc2c(c1)OCO2	NOMO-1 viab 112.0 (no result: p53 PUMA act)
COc1ccc(OC)c(NC(=O)C(=O)NCc2ccco2)c1	none
CC(C)(C)C1CCC2(CC1)C(C#N)C2(C#N)C(=O)c1ccccc1 (configuration not stated)	MITF inhib 85.3, NOMO-1 viab 125.4 (no result: STK33 kin inh, p53 PUMA act)
